The whole screen tested about 2,100 compounds, of which about 480 (23%) were called active. Not shown: some 5% with an inconclusive outcome.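 How the source made its calls: active means fitted curve reaches 40% activation at or below the top valid concentration, in every replicate test; inconclusive means replicate tests disagree on the call; inactive means the rest, including activity in the opposite direction.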 Only a sample is shown. Results with a measured potency or affinity are listed apart.
Assay: activators raising PGC1a acetylation in cells, dose response, cell-based, cherry-picked samples, set 6 (AID 720513);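 further: cells made to overexpress flag tagged PGC1a plus GCN5 acetyltransferase by viral infection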
Conditions: U2OS PGC1a acetylation AlphaLISA, overnight, 0 = neutral, -100 = inhibitor control; series mostly up to 19.5 µM; activation (acetylation increase): at the top concentration

Activation (acetylation increase), inactive:
Cc1cc2c(c(/C=C/C(=O)c3ccccc3)c1)OC1(C=C2)Oc2ccccc2C(=O)N1C (stereo unspecified) -61.7%
N#Cc1c(N)c(C(=O)c2ccccc2)n2ccccc12 -23.1%
CSc1n[nH]c(NCc2ccccc2)n1 32.7%
CC1(C)CC(=O)C=C(NCc2ccco2)C1 23.6%
COC1(C)CN(Cc2ccccc2Br)[C@H](/C=C/c2ccccc2)[C@H](Cc2ccccc2)O1 (stereo partly specified) 8.05%
CCOc1ccccc1NC(=O)c1ccc2ccccc2c1 29.4%
CCn1nccc1C(=O)Nc1ccccc1OC 15.2% [at 10 µM]
C[C@@H]1CN([C@H](C)CO)C(=O)c2cc(C3=CCCCC3)cnc2O[C@@H]1CN(C)Cc1ccccc1 -36.1%
COc1ccc(C(CC(=O)Nc2ccccn2)N2Cc3ccccc3C2=O)cc1 (stereo unspecified) 22.9%
c1ccc(-c2cc(-c3ccccc3)n3ncnc3n2)cc1 9.55%
CC(C)NC(=O)Nc1ccc2c(c1)C(=O)N([C@@H](C)CO)C[C@H](C)[C@@H](CN(C)C(=O)CCC(F)(F)F)OCCCC[C@@H](C)O2 10.8%
C[C@H]1CN([C@@H](C)CO)S(=O)(=O)c2ccc(C#Cc3cccnc3)cc2O[C@@H]1CN(C)CC1CCOCC1 32.6%
COc1cc(NC(=O)NCc2ccco2)ccc1-c1ccc(NC(=O)NCc2ccco2)cc1OC -67.9%
Cc1noc(C)c1NC(=O)N[C@H]1C=C[C@H](CC(=O)NCc2ccc(Cl)c(Cl)c2)O[C@H]1CO -0.434%
CN1C(=O)c2ccccc2C(C(=O)O)C1c1cccc([N+](=O)[O-])c1 (stereo unspecified) 2.58%
CCOC(=O)C1(Cc2cccc(F)c2)CCN(Cc2ccc(COC)o2)CC1 22.6%
CCOC(=O)C1(Cc2cccc(F)c2)CCN(Cc2c(C)nn(CC)c2C)CC1 -4.38%
C[C@@H]1CN([C@@H](C)CO)C(=O)Cc2cc(NC(=O)CCC(F)(F)F)ccc2O[C@H]1CN(C)S(C)(=O)=O 11.5%
Cn1nnnc1Sc1ncnc2scc(-c3ccc[nH]3)c12 -86.7%
Oc1ccc2ccccc2c1CN1CCCCC1 25.1%
Cn1c(CCN2CCCCC2)nc2cc(NS(=O)(=O)c3ccccc3)ccc21 4.86%
Cn1c(O)c(C(C#N)=C2N=c3ccccc3=N2)c2ccccc21 30% [at 10 µM]
O=C(C[C@H]1CC[C@@H]2[C@H](COC[C@@H](O)CN2S(=O)(=O)c2ccc(F)cc2)O1)NCCN1CCCCC1 14.2%
O=c1oc(-c2ccccc2)cc(Cl)c1Cl -106%
CN(C)Cc1csc(NC(=O)Nc2ccccc2-c2ccccc2)n1 33%
Cc1noc(C)c1C(=O)Nc1nc(-c2cc(F)ccc2F)cs1 12.2%
CC(C)NC(=O)NCC[C@@H]1CC[C@H](NS(=O)(=O)c2ccc(-c3ccccc3)cc2)[C@@H](CO)O1 17%
COc1ccccc1NC(=O)CCC(=O)Nc1ccccc1OC 10.1%
COC(=O)c1cc(Cl)c(NS(=O)(=O)c2ccccc2)cc1OC -19.9%
CCn1c(=O)c2c(cnn2C)c2ccccc21 -24.2%
COc1ccc(-c2nc(C#N)c(NCc3ccco3)o2)cc1 4.47%
CCOc1ccc(Nc2ncnc3ccc([N+](=O)[O-])cc23)cc1 -15.2%
CCCNC(=O)c1nnsc1S(=O)(=O)c1ccc(Cl)cc1 -89.4%
Cc1cc(C)c2c(=O)[nH]n(C3CCCCCC3)c2n1 5.32%
O=C(C[C@H]1C[C@@H]2c3cc(NS(=O)(=O)c4ccc(F)cc4)ccc3O[C@@H]2[C@@H](CO)O1)N1CCc2ccccc2C1 -62.7%
O=C(C(Br)=Cc1ccccc1)c1ccccc1 -73.6%
O=C(C1CC1)N1C[C@@H]2N[C@H](C1)C2c1ccc(/C=C/c2ccccc2)cc1 (stereo partly specified) -16.1%
Cc1ccc(C(=O)OCN2C(=O)c3ccccc3C2=O)o1 -4.58%
CCCCC1C(=O)N(c2ccccc2)N(c2ccc(O)cc2)C1=O (stereo unspecified) -78.9%
O=C(Nc1nc2cc3c(cc2s1)OCCO3)c1ccncc1 6.43%
C[C@@H]1CN([C@@H](C)CO)C(=O)c2cc(NS(=O)(=O)c3ccc(F)cc3)ccc2O[C@@H]1CN(C)S(=O)(=O)c1ccc(Cl)cc1 2.96%
CC(C)NC(=O)Nc1ccc2c(c1)C(=O)N([C@@H](C)CO)C[C@@H](C)[C@H](CN(C)Cc1ccc(C(=O)O)cc1)OCCCC[C@H](C)O2 -8.89%
CCCC(=O)C1=C(O)C(C(=O)OC)C(C)(C)CC1=Nc1ccc(OC)cc1 (stereo unspecified) -9.98%
NC(=O)c1sc2nc3c(c(-c4cccs4)c2c1N)CCCCC3 -26.8%
COc1ccc(S(=O)(=O)N[C@H]2CC[C@@H](CCNC(=O)c3ccccc3F)O[C@@H]2CO)cc1 12.3%
O=C(Cc1ccccc1)N1CC[C@@H]2[C@H]1c1cc(C#Cc3ccccc3)ccc1N[C@@H]2CO -45.9%
CCCOC(=O)c1ccc(-n2nnnc2SCC(=O)N2CCCCC2)cc1 23.6%
CN(CC(=O)Nc1ccccc1Br)C(=O)c1cccc(S(=O)(=O)NCc2ccccc2)c1 -5.69%
C[C@@H]1CN([C@@H](C)CO)C(=O)c2cccc(NC(=O)Nc3ccccc3)c2O[C@H]1CN(C)S(=O)(=O)c1cccs1 15.1%
COc1ccc(Cl)cc1NC(=O)NCC1CCN(C(=O)OC(C)(C)C)CC1 -4.51%
COc1ccccc1NC(=O)Cn1c(C)cc(=O)c2cccc(OC)c21 -0.701%
O=C(Nc1ccc(C(F)(F)F)cc1)N1C[C@@H]2N[C@H](C1)C2c1ccc(/C=C/c2ccccc2)cc1 (stereo partly specified) -95.3%
CO[C@@H]1CN(C)C(=O)c2ccc(NS(=O)(=O)CC(F)(F)F)cc2OC[C@@H](C)N(C(=O)NC(C)C)C[C@H]1C -2.73%
O=C(CNC(=O)C1CCCCC1)OCC(=O)c1ccc(Cl)s1 25%
CCOCCc1nn2c(=O)cc(CSCC(=O)Nc3cccc(C)c3C)nc2s1 9.59%
CC(C)(C)NC(=O)c1ccc(Sc2ccccc2)c([N+](=O)[O-])c1 39%
Cc1cc(=O)[nH]c(SCC(=O)c2ccc(F)c(C)c2)n1 -8.86%
Cc1cccc(Oc2ccccc2NC(=O)C2=COCCO2)c1 30.4%
COc1cc(CN2CCC(C(=O)NCCC(C)C)CC2)ccc1OCc1ccccc1 30.9% [at 10 µM]
CCOc1ccc(-c2[nH]ncc2-c2ccc(OC)c(OC)c2)c(O)c1 1.17%
CNc1ccc2ncc(-c3ccc(OC)c(OC)c3)n2n1 -7.88%
CC(C)(C)OC(=O)NC(Cc1ccccc1)C(=O)NCCCC(=O)O (stereo unspecified) 5.65%
C[C@@H]1CN([C@@H](C)CO)C(=O)c2cc(C3=CCCC3)cnc2O[C@@H]1CN(C)C(=O)Nc1cccc(F)c1 16.2%
C[C@@H]1CN([C@H](C)CO)C(=O)CCCn2cc(nn2)CO[C@H]1CN(C)C(=O)Nc1ccc(C(F)(F)F)cc1 13.8%
C[C@@H]1CN([C@H](C)CO)C(=O)CCCn2nncc2CO[C@H]1CN(C)C(=O)Nc1cccc(F)c1 9.97%
CC(C)NC(=O)N(C)C[C@H]1OCCCC[C@@H](C)Oc2ccc(NC(=O)Nc3ccc(C(F)(F)F)cc3)cc2C(=O)N([C@H](C)CO)C[C@@H]1C -17.5%
COC(=O)Cn1ccc(-c2ccc(Cl)cc2)c(C#N)c1=O 7.9%
NC(=O)COC(=O)CC(NC(N)=O)c1ccc(Cl)cc1 (stereo unspecified) -8.85%
C[C@@H]1CN([C@H](C)CO)C(=O)CCCn2nncc2CO[C@@H]1CN(C)S(=O)(=O)c1cn(C)cn1 11%
Cc1ccccc1C(=O)Nc1ccc(C(=O)O)cc1NC(=O)c1ccccc1C 0.246% [at 10 µM]
Cc1ccc(NC2=C([N+](=O)[O-])CS(=O)(=O)C2)cc1 1.18%
O=C(COC(=O)C1CC2CCCC(C1)C2=O)Nc1ccc(F)c(Cl)c1 (stereo unspecified) 9.21%
COc1ccccc1/C=C(/C(=O)OCC(=O)NCc1ccccc1)c1ccccc1 -8.24%
S=c1sc2c(Cl)ncnc2n1-c1ccccc1 -99%
CCCN(C)C[C@@H]1Oc2cc(C#C[C@H](C)O)ccc2S(=O)(=O)N([C@H](C)CO)C[C@@H]1C 27.6%
Cc1ccc(C)c(C(=O)Cn2ncc(Cl)c(Cl)c2=O)c1 -81.4%
COc1ccc(C#Cc2ccc([C@@H]3[C@H](CO)N4CCCCN(C(=O)Nc5ccccc5)C[C@@H]34)cc2)cc1 -94%
C[C@H]1CN([C@@H](C)CO)S(=O)(=O)c2ccc(-c3ccccc3)cc2O[C@@H]1CN(C)Cc1cccc(F)c1 -95.1%
COc1ccccc1-c1ccc2c(c1)O[C@@H](CN(C)Cc1ccc3c(c1)OCO3)[C@@H](C)CN([C@H](C)CO)S2(=O)=O 39.1%
C[C@@H]1CN([C@H](C)CO)S(=O)(=O)c2ccc(-c3cncnc3)cc2O[C@H]1CN(C)Cc1cccnc1 4.68%
C[C@H](CO)N1C[C@H](C)[C@@H](CN(C)Cc2ccc3c(c2)OCO3)Oc2cc(-c3cccc(C(=O)N(C)C)c3)ccc2S1(=O)=O -14.6%
C[C@H]1CN([C@@H](C)CO)S(=O)(=O)c2ccc(C#CCN(C)C)cc2O[C@H]1CN(C)Cc1ccc2c(c1)OCO2 24.2%
CC(C)CC#Cc1ccc2c(c1)O[C@@H](CN(C)Cc1ccc3c(c1)OCO3)[C@H](C)CN([C@H](C)CO)S2(=O)=O -87.7%
COc1cccc(-c2ccc3c(c2)O[C@H](CN(C)Cc2ccncc2)[C@@H](C)CN([C@@H](C)CO)S3(=O)=O)c1 23.1% [at 21 µM]
CCCC#Cc1ccc2c(c1)O[C@@H](CN(C)Cc1ccc3c(c1)OCO3)[C@@H](C)CN([C@H](C)CO)S2(=O)=O 30%
Cc1cccc(CC2CC(=O)N(C3CCCCC3)C2=O)c1 (stereo unspecified) -13.6%
CCCCn1c(=O)[nH]c(=O)c2c1nc(-c1ccc(OCCC)c(OCC)c1)n2C -10.5%
Oc1ccc(-c2nc(-c3ccc(O)c(O)c3)cs2)cc1 17.4%
Cc1cccc(COc2ccc(/C=C3/C(=O)N(C)C(=S)N3C)cc2)c1 -10.1%
COc1ccc(CCN(C)C(=O)CN2C(=O)NC3(CCCc4ccccc43)C2=O)cc1OC (stereo unspecified) 2.14%

outcome, inactive:
O=C(Nc1ccc(C(F)(F)F)cc1)N1C[C@@H]2N[C@H](C1)C2c1ccc(-c2ccccc2)cc1 (stereo partly specified)
